The nature of assay [1]: qHTS assay to identify small molecule agonists of the vitamin D receptor (VDR) signaling pathway - cell viability counter screen (AID 743224; active = well fitted curve in the direction sought with a large enough effect in the repeat runs; an effect the other way counts as inactive or inconclusive; note: series mostly up to about 63 µM; nearly all actives have a fitted effect of over 50% in size). The procedure, abridged: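 Cells: VDR-bla, 2,000/well, settled 4 h. Treatment: compounds in DMSO, 16 h, 37C/5% CO2. Readout: CellTiter-Glo luminescence after 30 min RT.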
Assay [2] can be described thus: qHTS assay to identify small molecule antagonists of the vitamin D receptor (VDR) signaling pathway - cell viability counter screen (AID 743225; active = well fitted curve in the direction sought with a large enough effect in the repeat runs; an effect the other way counts as inactive or inconclusive; note: nearly all actives have a fitted effect of over 50% in size). The procedure, abridged:
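Parallel cytotoxicity test: VDR-UAS-bla HEK 293T, 3 nM (final) 1-alpha,25-dihydroxyvitamin D3 with test compound, 16 h, 37C. Endpoint is CellTiter-Glo luminescence in the same wells.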

Assay [3] can be described thus: qHTS assay to identify small molecule agonists of the NFkB signaling pathway - cell viability counter screen (AID 1159515). Note: series mostly up to about 61 µM; nearly all actives have a fitted effect of over 55% in size. The procedure, abridged: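 Cells are seeded (2,000 NFkB-bla ME-180 per well), rested overnight, and dosed with DMSO-dissolved compounds for 5 hr at 37 C. Viability is then read by CellTiter-Glo luminescence after 30 min at room temperature.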

A short description of assay [4]: qHTS assay to identify small molecule agonists of the endoplasmic reticulum stress response signaling pathway (AID 1159516; active = well fitted activation curve with a large enough effect in the signal ratio in the repeat runs, not every such curve was filed as active; the % refers to the signal ratio). The procedure, abridged: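 Cells are seeded at 1,500 per well and incubated overnight. Compounds in DMSO are added for 5 hr at 37 C, then beta-lactamase FRET substrate for 2 hr at room temperature, and fluorescence at 460 and 530 nm is measured.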

Assay [5] can be described thus: qHTS assay to identify small molecule agonists of the endoplasmic reticulum stress response signaling pathway - cell viability counter screen (AID 1159517).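 Note: HeLa cells carrying an ER stress response element beta-lactamase reporter; series mostly up to about 61 µM; nearly all actives have a fitted effect of over 50% in size.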 The procedure, abridged:
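In parallel with the ESRE reporter read, cytotoxicity was scored by CellTiter-Glo luminescence (30 min, room temperature) on HeLa ESRE-bla cells dosed for 5 hr.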

Assay [6] can be described thus: qHTS assay to identify small molecule antagonists of the retinoid-related orphan receptor gamma (ROR-gamma) signaling pathway - cell viability counter screen (AID 1159520; active = well fitted curve in the direction sought with a large enough effect in the repeat runs; an effect the other way counts as inactive or inconclusive; note: nearly all actives have a fitted effect of over 50% in size). The procedure, abridged:
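Tet-on ROR gamma CHO cells were given compounds for 2 hr, then doxycycline hyclate at 1 uM final, and incubated 16 hr at 37 C. Viability was measured as ATP content by CellTiter-Glo luminescence.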

The target in assay [7] is Nuclear receptor ROR-gamma (Homo sapiens) (UniProt P51449). The assay is described as follows: qHTS assay to identify small molecule antagonists of the retinoid-related orphan receptor gamma (ROR-gamma) signaling pathway (AID 1159521; active = well fitted curve in the direction sought with a large enough effect in the repeat runs; an effect the other way counts as inactive or inconclusive; note: nearly all actives have a fitted effect of over 50% in size; note: potency is the fitted concentration of half-maximal effect). The procedure, abridged: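 Decreased RORE-driven luciferase luminescence indicates antagonism. Tet-on RORγ CHO cells received compound, then 1 uM final doxycycline 2 h later; signal read after 16 h incubation.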

Assay [8] is described as follows: qHTS assay to identify small molecule agonists of the AP-1 signaling pathway - cell viability counter screen (AID 1159525). Note: nearly all actives have a fitted effect of over 55% in size. In outline: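 Same-well cytotoxicity counter screen of the Tox21 10K library in ME-180 cells. The readout is ATP-dependent luminescence after 5 h compound treatment. Data are normalised to DMSO and tetra n-octyl ammonium bromide controls.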

Assay [9] concerns the target Retinoic acid receptor RXR-alpha (Homo sapiens) (UniProt P19793). The assay is described as follows: qHTS assay to identify small molecule agonists of the RXR signaling pathway (AID 1159527). Note: nearly all actives have a fitted effect of over 35% in size. In outline: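 16 hr incubation of compound-treated RXR-alpha-UAS-bla HEK 293T cells (2% charcoal-stripped FBS, 37 C) preceded a 2 hr room-temperature LiveBLAzer FRET substrate step and blue/green fluorescence measurement.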

Assay [10] can be described thus: qHTS assay to identify small molecule agonists of the AP-1 signaling pathway (AID 1159526).

SMILES strings stand for the structures. Inconclusive results are not listed. Active and inactive are the calls of the source. Unless noted, calls come from the whole dose curve.

Retinoic acid receptor RXR-alpha (Homo sapiens), sequence (P19793 whole entry, looked up): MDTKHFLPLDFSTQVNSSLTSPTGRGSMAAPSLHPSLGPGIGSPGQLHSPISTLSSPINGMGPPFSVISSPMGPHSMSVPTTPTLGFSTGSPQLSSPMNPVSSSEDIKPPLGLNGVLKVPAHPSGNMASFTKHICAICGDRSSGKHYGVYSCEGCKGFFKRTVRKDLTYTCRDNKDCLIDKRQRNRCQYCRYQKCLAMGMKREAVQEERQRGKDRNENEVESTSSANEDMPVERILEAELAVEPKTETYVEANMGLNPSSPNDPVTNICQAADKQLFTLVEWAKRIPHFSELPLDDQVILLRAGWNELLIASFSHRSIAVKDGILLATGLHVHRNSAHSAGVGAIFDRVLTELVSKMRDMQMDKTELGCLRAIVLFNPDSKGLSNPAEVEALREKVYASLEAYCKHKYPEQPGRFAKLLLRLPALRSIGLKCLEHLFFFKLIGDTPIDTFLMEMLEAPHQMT

For the molecule `CC[C@]1(O)CC[C@H]2[C@@H]3CCC4=CCCC[C@@H]4[C@H]3CC[C@@]21C`, the Potency result in assay [1], in assay [2], in assay [3], in assay [4], in assay [5] and in [6] was “inactive” in each case. Further, the Potency entry in assay [7] and in assay [8] was “inactive” in each case.
Regarding `ClSC(Cl)(Cl)Cl`, the Potency result in assay [1], in [2], in assay [3], in assay [4], in assay [5] and in assay [6] was “inactive” throughout. Further, the Potency result in assay [7], in assay [8] and in assay [9] was “inactive” in each case.
On to `O=C(O)[C@H](O)[C@@H](O)C(=O)O`, for which the Potency entry in assay [1], in assay [2], in assay [3], in assay [4], in [5] and in assay [6] was “inactive” each time. In addition, the Potency result in assay [7], in assay [8] and in assay [10] was “inactive” each time.
As to `O=C(CCCCl)c1ccc(F)cc1`, the Potency result in [1], in assay [2], in assay [3], in assay [4], in assay [5] and in assay [6] was “inactive” in each case. The Potency entry in assay [8], in [10] and in [9] was “inactive” in each case.
With `[Cl-].[Cl-].[Cl-].[Yb+3]`, the Potency result in assay [1], in [3], in [4], in assay [5], in assay [6] and in assay [8] was “inactive” in each case. Besides, the Potency entry in [10] is “inactive”.
As for `CCN(CC)Cc1nccn1-c1ccc([N+](=O)[O-])cc1C(=O)c1ccccc1Cl`, the Potency result in assay [1], in assay [2], in assay [3], in assay [4], in [5] and in [6] was “inactive” each time. Moreover, the Potency result in [7], in [8] and in assay [10] was “inactive” throughout.
For the molecule `ClCBr`, the Potency result in assay [1], in [2], in [3], in assay [4], in assay [5] and in [6] was “inactive” throughout. Besides, the Potency entry in assay [8] and in assay [10] was “inactive” in each case.
In the case of `CCNc1nc(NC(C)C(C)C)nc(SC)n1` (stereo not given), the Potency result in assay [1], in [2], in assay [3], in [4], in assay [5] and in assay [6] was “inactive” throughout. Further, the Potency entry in [8], in assay [10] and in assay [9] was “inactive” in each case.
`CC(C)N(C(=O)SC/C(Cl)=C/Cl)C(C)C`: the Potency entry in assay [1], in [2], in assay [3], in assay [4], in assay [5] and in assay [6] was “inactive” each time. The Potency result in assay [7], in assay [8] and in assay [9] was “inactive” in each case.
Take `O=S(=O)(O)F`: the Potency result in assay [1], in assay [2], in assay [3], in assay [4], in [5] and in assay [6] was “inactive” in each case. Further, the Potency result in [8], in [10] and in [9] was “inactive” throughout.
On to `CC1CN1` (stereo not given), for which the Potency result in assay [1], in assay [2], in assay [3], in assay [4], in assay [5] and in assay [6] was “inactive” each time. In addition, the Potency entry in assay [8], in assay [10] and in [9] was “inactive” each time.
Consider `O=NN(CCO)CCO`, for which the Potency result in assay [1], in [2], in assay [3], in [4], in assay [5] and in [6] was “inactive” each time. For the same molecule, the Potency result in assay [8], in assay [10] and in assay [9] was “inactive” each time.
Take `[O-][Cl+3]([O-])([O-])O`: the Potency entry in assay [1], in assay [3], in assay [4], in assay [5], in [6] and in assay [8] was “inactive” each time. In addition, the Potency result in assay [10] is “inactive”.
In the case of `CCN(CC)CCc1c[nH]c2ccccc12`, the Potency entry in [2], in [3], in assay [4], in [5], in [6] and in [7] was “inactive” throughout. Moreover, the Potency result in assay [8] and in assay [9] was “inactive” each time.
In the case of `c1cc[n+]2c(c1)-c1cccc[n+]1CC2`, the Potency result in assay [1], in [2], in assay [3], in assay [4], in assay [5] and in [6] was “inactive” throughout. Moreover, the Potency result in assay [8], in assay [10] and in [9] was “inactive” throughout.
`CN1CCc2cc(Cl)c(O)cc2[C@H]2c3ccccc3CC[C@@H]21`: the Potency entry in [1], in assay [2], in assay [3], in [4], in [5] and in assay [6] was “inactive” throughout. Moreover, the Potency entry in assay [8] and in assay [10] was “inactive” throughout.
For `O=c1c2ccccc2c(=O)c2c1cc(Cl)c1[nH]c3c([nH]c12)c(Cl)cc1c(=O)c2ccccc2c(=O)c13`, the Potency result in assay [1], in assay [3], in assay [4], in assay [5], in assay [6] and in [7] was “inactive” throughout. Moreover, the Potency entry in assay [8] and in [9] was “inactive” throughout.
Turning to `CNC(=O)O/N=C(\C)C(C)S(C)(=O)=O` (stereo not given), the Potency entry in assay [1], in assay [2], in [3], in assay [4], in [5] and in [6] was “inactive” each time. In addition, the Potency entry in assay [7] and in [8] was “inactive” each time.
For `ClC(Cl)C(Cl)(Cl)Cl`, the Potency result in assay [1], in [2], in [3], in assay [4], in [5] and in assay [6] was “inactive” throughout. Moreover, the Potency entry in [8], in assay [10] and in assay [9] was “inactive” in each case.
For `Cc1cc2c3c(c1)C(c1ccccc1)=N[C@@H](NC(=O)c1ccncc1)C(=O)N3CC2`, the Potency result in [1], in assay [2], in [3], in assay [4], in assay [5] and in assay [6] was “inactive” in each case. The Potency entry in [8] and in [10] was “inactive” in each case.
For the molecule `CC#C[C@]1(O)CC[C@H]2[C@@H]3C[C@H](C)C4=CC(=O)CC[C@]4(C)[C@H]3CC[C@@]21C`, the Potency result in [1], in assay [2], in [3], in assay [4], in [5] and in assay [6] was “inactive” each time. The Potency result in assay [8] was “inactive”. For the same molecule, the Potency in assay [7] is 26.6 µM (active).
Take `CC(=O)[O-].CC(=O)[O-].O.O.[Zn+2]`: the Potency result in assay [1], in [2], in [3], in assay [4], in assay [5] and in assay [6] was “inactive” each time. Moreover, the Potency result in [8], in [10] and in assay [9] was “inactive” in each case.
Turning to `C1=CCC=C1`, the Potency result in [1], in assay [2], in assay [3], in assay [4], in assay [5] and in assay [6] was “inactive” each time. Moreover, the Potency entry in [7] and in [8] was “inactive” throughout.
Consider `CC[N+]1(CC)CCC(OC(=O)C(O)(c2ccccc2)c2ccccc2)C1` (stereo not given), for which the Potency result in assay [1], in [2], in assay [3], in assay [4], in assay [5] and in assay [6] was “inactive” each time. Further, the Potency entry in assay [8], in assay [10] and in assay [9] was “inactive” each time.
Consider `CNC(C)(C)Cc1ccccc1`, for which the Potency result in assay [1], in assay [2], in assay [3], in assay [4], in assay [5] and in assay [6] was “inactive” in each case. Also, the Potency entry in assay [8], in assay [10] and in assay [9] was “inactive” each time.
Regarding `C#CCO`, the Potency entry in [1], in [2], in assay [3], in assay [4], in assay [5] and in [6] was “inactive” in each case. The Potency entry in [8] and in [10] was “inactive” in each case.

Values taken from PubChem BioAssay (Tox21).
